This note sets out measurements from the supplement of paper PMC3545927.

The other results are listed elsewhere or left out. The hit rate among all sequences tested is not known here.

This experiment deals with furin, P09958. Kind of experiment: furin cleavage Z-score vs untreated control; higher = more cleavage, active = 3.5 or more, inactive = 1 or less, 8 variable residues between constant flanks. Summed up:
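Magnetic beads held 8-mer peptides by the N-terminus, each fused to a cDNA oligonucleotide, and purified furin was added for 7.5, 15 or 30 min. Released DNA was sequenced after PCR adapter tagging. The cleavage Z-score is the log count relative to furin-free reactions, lowess-adjusted and divided by median absolute deviation.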
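Further: purified furin at 1:10 enzyme:substrate in 50 mM HEPES pH 7.5.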

Sequence of furin, P09958 (P09958 whole entry, the tested form may be a part): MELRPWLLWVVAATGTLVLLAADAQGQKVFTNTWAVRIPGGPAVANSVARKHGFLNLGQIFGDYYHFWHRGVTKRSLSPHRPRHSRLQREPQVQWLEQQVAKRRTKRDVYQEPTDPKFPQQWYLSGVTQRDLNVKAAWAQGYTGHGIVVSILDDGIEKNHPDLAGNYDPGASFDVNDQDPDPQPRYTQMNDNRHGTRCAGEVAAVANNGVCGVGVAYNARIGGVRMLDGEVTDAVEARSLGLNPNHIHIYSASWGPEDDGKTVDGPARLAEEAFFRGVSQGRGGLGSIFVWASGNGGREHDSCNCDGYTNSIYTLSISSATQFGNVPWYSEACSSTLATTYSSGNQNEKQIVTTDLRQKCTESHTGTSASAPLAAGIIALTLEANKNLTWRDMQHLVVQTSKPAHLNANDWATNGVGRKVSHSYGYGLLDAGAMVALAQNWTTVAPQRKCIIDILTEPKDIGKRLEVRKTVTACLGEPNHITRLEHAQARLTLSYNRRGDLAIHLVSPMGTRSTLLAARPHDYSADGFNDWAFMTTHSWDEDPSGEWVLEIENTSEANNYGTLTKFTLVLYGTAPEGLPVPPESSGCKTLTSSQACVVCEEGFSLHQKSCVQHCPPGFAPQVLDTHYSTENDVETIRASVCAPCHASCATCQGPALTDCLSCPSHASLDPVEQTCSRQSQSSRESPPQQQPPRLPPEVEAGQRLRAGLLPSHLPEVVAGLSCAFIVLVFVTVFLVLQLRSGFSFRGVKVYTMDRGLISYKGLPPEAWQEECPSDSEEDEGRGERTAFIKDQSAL

With CAEVPCHRDSAGNASASA [HC2391], the “furin cleavage Z-score” value (7.5 min) was 0.533 (inactive), the “furin cleavage Z-score” value (15 min) came out at 1.52 and the “furin cleavage Z-score” value (30 min) is 1.63.
CAFVSLLAPGAGNASASA [HC360]: the “furin cleavage Z-score” value is -0.325 (inactive) (7.5 min), -1.4 (inactive) (15 min) and -1.08 (inactive) (30 min).
Taken in the same sequence, the figures for CAEVPCHDPSAGNASASA [HC2371] were 0.427 (inactive), 1.64 and 0.537 (inactive).
For CAEVPCHRYSAGNASASA [HC2389], in that order: 0.533 (inactive), 1.28 and 1.5.
Consider CADLMEECSQAGNASASA [HC1805], for which the “furin cleavage Z-score” value by setting is: (7.5 min) -0.946 (inactive); (15 min) -0.224 (inactive); (30 min) -0.925 (inactive).
For CALKRMQKRSAGNASASA [FS-610], in that order: 12.7 (active), 13.3 (active) and 10.5 (active).
With CAEALRQKRAAGNASASA [FS-227], the “furin cleavage Z-score” value is 6.68 (active) (7.5 min), 7.12 (active) (15 min) and 5.04 (active) (30 min).
For CAHLVRQKRAAGNASASA [FS-1008], in that order: 10.3 (active), 10.1 (active) and 7.65 (active).
Regarding CAEAMTRYSAAGNASASA [HC1541], the “furin cleavage Z-score” value was -0.217 (inactive) (7.5 min), 0.448 (inactive) (15 min) and -0.963 (inactive) (30 min).
Regarding CATTPCSGPWAGNASASA [HC1919], the “furin cleavage Z-score” value is, setting by setting: (7.5 min) -0.176 (inactive); (15 min) 1.46; (30 min) 0.343 (inactive).
For CAFVLNNTRPAGNASASA [HC429], in that order: -0.02 (inactive), 0.46 (inactive) and -0.424 (inactive).
For CARRLRARREAGNASASA [FS-291], in that order: 9.55 (active), 8.95 (active) and 6.29 (active).
For CARRLREAVQAGNASASA [FS-2071], in that order: 0.989 (inactive), -0.0587 (inactive) and 2.28.
Consider CARARRRTPTAGNASASA [FS-1995], for which the “furin cleavage Z-score” value is, setting by setting: (7.5 min) 0.355 (inactive); (15 min) 2.75; (30 min) 0.804 (inactive).
For CARARRRSAEAGNASASA [FS-2889], in that order: 2.93, 2.98 and 4.07 (active).
Taken in the same sequence, the figures for CARARKLADEAGNASASA [FS-2887] were 0.23 (inactive), -0.74 (inactive) and -2.19 (inactive).
Taken in the same sequence, the figures for CARARRLRREAGNASASA [FS-288] were 12.9 (active), 12.3 (active) and 9.18 (active).
Regarding CARARRSMDEAGNASASA [FS-2203], the “furin cleavage Z-score” value is 10.2 (active) (7.5 min), 11.1 (active) (15 min) and 8.05 (active) (30 min).
